PubChem BioAssay (NCATS)
Inconclusive results are not listed. The source made the active and inactive calls. Unless noted, calls follow the shape of the dose curve; as a rule, active = well fitted curve in the direction sought with a large enough effect; inconclusive = small, poorly fitted or top-dose-only effect, or another doubt; inactive = no such curve, though single readings can be large; an effect the other way counts as inactive or inconclusive.

What was measured:
[1] = target: Glucocorticoid receptor (Homo sapiens) (UniProt P04150); test: GR-GFP Redistribution (AID 450;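 active = compounds whose dose series gives a full or clear partial fitted curve of increased nuclear translocation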; also: potency is read from the fitted curve at half-maximal effect); settings: U2OS GR-GFP nuclear translocation, laser cytometry, 2 h
[2] = target: Glucocorticoid receptor (Homo sapiens) (UniProt P04150); test: GR-EFC Redistribution (AID 451; calls by dose curve; also: potency is read from the fitted curve at half-maximal effect); settings: CHO-K1 GR-EFC translocation, beta-gal luminescence, 2 h
In short: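 Translocation of GR-ED fusion to nuclear EA restores b-gal, read by luminescence after 1 h room-temperature detection. Engineered CHO-K1 biosensor cells, 1,000/well, exposed 2 h at 37 C to titrations up to 46 uM final.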

[3] = target: Mitogen-activated protein kinase 10 (Mus musculus) (UniProt Q61831); test: JNK3 AlphaScreen Assay (AID 530; active = well fitted curve in either direction with a large enough effect, not every such curve was filed as active;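 also: kinase came from lysate of stimulated human HepG2 cells; signal reports phosphorylation of biotinylated GST-cJun 1-79 at Ser73 with 10 µM ATP; series mostly up to about 57 µM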)
In short: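 Kinase buffer: 20 mM Tris-HCl pH 7.6, 10 mM MgCl2, 1 mM DTT, 0.1 mM Na3VO4, 0.01% Tween-20; ATP 10 uM. Substrate biotin-GST-cJun(1-79), enzyme from activated HepG2 lysates. Detection by Ser73 phospho-antibody AlphaScreen.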

[4] = target: Cytochrome P450 3A4 (Homo sapiens) (UniProt P08684); test: qHTS Assay for Activators of Cytochrome P450 3A4 (AID 885); also: nearly all actives have a fitted effect of over 65% in size
In short: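 Luminescent readout of luciferin formed from 25 uM Luciferin-PPXE (KM level) by 20 nM CYP3A4 in 200 mM KPO4, with 60 min NADPH-driven reaction at room temperature after 10 min compound exposure. Ketoconazole (57 uM) defined 100% inhibition.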

[5] = target: Ubiquitin carboxyl-terminal hydrolase 1 (Homo sapiens) (UniProt O94782); test: Inhibitors of USP1/UAF1: Pilot qHTS (AID 504865);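 also: rhodamine fluorescence freed from ubiquitin-rhodamine substrate followed over time; top concentration of the series differs between compounds; nearly all actives have a fitted effect of over 35% in size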
In short: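 Enzyme-free wells gave the negative control, while test wells held 1nM USP1/UAF1 preincubated with compound for 15 min at room temperature. Ub-Rho at 150nM final started the reaction, and fluorescence at 480/540 nm was recorded kinetically.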

[6] = target: DNA dC->dU-editing enzyme APOBEC-3G (Homo sapiens) (UniProt Q9HC16); test: qHTS for inhibitors of Vif-A3G interactions: Validation (AID 588379); also: potency is read from the fitted curve at half-maximal effect
In short: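 Yellow fluorescence (Ex 488, Em 500-530) of Vif-coexpressing HeLa A3G-eYFP cells, scanned by Acumen cytometer, reports blocked A3G degradation. Cells plated at 700/well overnight at 37 deg C before compound addition, then a further overnight compound incubation at 37 deg C.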

[7] = test system: Zika virus NS2B-NS3 protease; test: Primary screen GU AMC qHTS for Zika virus inhibitors (AID 1347154); also: nearly all actives have a fitted effect of over 70% in size
In short: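 Fluorogenic AMC-substrate cleavage by noncovalent NS2B-NS3 protease complex (25 nM, pH 8.0 Tris buffer with Tween 20) followed for 15 minutes at room temperature (~20% conversion). Percent inhibition from ex340/em450 signal change, fitted by 4-parameter Hill equation.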

[8] = Primary qHTS for small molecule stabilizers of the endoplasmic reticulum resident proteome: Secreted ER Calcium Modulated Protein (SERCaMP) assay (AID 1508630)
In short: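 The SH-SY5Y reporter protocol was run at 3 concentrations up to 38.3 uM (primary) or 11 concentrations (follow-up): 16 h compound, 100 nM thapsigargin for 4 h, then extracellular luciferase luminescence.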

[9] = target: Cytochrome P450 2C9 (Homo sapiens) (UniProt P11712); test: qHTS Assay for Inhibitors and Substrates of Cytochrome P450 2C9 (AID 883); also: potency is read from the fitted curve at half-maximal effect; nearly all actives have a fitted effect of over 60% in size
In short: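 Turnover of Luciferin-H (100uM, KM) by 10nM human CYP2C9 was measured over 60 min at 37C with NADPH regeneration; inhibitors and some substrates reduce luminescence. Data normalized to sulphaphenazole 57uM.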

[10] = target: Cytochrome P450 2C19 (Homo sapiens) (UniProt P33261); test: qHTS Assay for Inhibitors and Substrates of Cytochrome P450 2C19 (AID 899); also: potency is read from the fitted curve at half-maximal effect; nearly all actives have a fitted effect of over 60% in size
In short: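 Reactions contain 5nM enzyme, 10uM Luciferin-H EGE (KM) and 50mM KPO4; compound preincubates 10 min at 37C, NADPH regeneration starts turnover for 60 min. Luminescence after detection reagent gives activity.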

[11] = target: 3',5'-cyclic-AMP phosphodiesterase 4B (Homo sapiens) (UniProt Q07343); test: qHTS Assay for Inhibitors of PDE-IV (AID 607; active = well fitted activation curve with a large enough effect in the main read-out, with a control signal flat, not every such curve was filed as active)
In short: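 Cell-based read-out of cAMP via a modified cyclic nucleotide-gated channel and membrane potential dye (535/590 nm) in HEK293 cells expressing PDE4 endogenously. Compounds tested up to 22.9 uM final; 100 uM RO 20-1724 reference.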

Measured: Potency

Cytochrome P450 3A4 (Homo sapiens), sequence (P08684 whole entry, looked up): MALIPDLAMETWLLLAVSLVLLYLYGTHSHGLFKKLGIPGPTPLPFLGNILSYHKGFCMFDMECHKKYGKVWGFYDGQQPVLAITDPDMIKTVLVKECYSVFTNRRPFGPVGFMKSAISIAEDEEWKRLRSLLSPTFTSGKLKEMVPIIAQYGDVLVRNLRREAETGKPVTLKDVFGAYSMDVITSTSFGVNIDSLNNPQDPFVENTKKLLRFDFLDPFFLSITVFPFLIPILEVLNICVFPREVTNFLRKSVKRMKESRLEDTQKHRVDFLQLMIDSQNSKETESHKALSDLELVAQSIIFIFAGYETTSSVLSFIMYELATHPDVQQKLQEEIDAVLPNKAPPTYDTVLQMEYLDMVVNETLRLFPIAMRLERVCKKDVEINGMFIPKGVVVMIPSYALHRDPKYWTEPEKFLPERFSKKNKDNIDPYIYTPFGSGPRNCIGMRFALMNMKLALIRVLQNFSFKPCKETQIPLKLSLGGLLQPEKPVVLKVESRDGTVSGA
DNA dC->dU-editing enzyme APOBEC-3G (Homo sapiens), sequence (Q9HC16 whole entry, looked up): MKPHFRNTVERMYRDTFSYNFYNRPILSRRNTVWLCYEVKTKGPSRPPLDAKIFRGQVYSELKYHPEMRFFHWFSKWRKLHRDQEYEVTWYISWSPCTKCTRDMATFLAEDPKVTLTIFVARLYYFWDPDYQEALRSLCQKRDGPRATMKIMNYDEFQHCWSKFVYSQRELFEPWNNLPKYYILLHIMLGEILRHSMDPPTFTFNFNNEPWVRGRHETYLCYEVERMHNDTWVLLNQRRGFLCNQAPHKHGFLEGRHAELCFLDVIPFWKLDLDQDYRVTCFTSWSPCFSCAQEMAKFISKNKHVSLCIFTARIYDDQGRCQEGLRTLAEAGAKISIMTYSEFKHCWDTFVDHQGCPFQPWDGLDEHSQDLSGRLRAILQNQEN
Ubiquitin carboxyl-terminal hydrolase 1 (Homo sapiens), sequence (O94782 whole entry, looked up): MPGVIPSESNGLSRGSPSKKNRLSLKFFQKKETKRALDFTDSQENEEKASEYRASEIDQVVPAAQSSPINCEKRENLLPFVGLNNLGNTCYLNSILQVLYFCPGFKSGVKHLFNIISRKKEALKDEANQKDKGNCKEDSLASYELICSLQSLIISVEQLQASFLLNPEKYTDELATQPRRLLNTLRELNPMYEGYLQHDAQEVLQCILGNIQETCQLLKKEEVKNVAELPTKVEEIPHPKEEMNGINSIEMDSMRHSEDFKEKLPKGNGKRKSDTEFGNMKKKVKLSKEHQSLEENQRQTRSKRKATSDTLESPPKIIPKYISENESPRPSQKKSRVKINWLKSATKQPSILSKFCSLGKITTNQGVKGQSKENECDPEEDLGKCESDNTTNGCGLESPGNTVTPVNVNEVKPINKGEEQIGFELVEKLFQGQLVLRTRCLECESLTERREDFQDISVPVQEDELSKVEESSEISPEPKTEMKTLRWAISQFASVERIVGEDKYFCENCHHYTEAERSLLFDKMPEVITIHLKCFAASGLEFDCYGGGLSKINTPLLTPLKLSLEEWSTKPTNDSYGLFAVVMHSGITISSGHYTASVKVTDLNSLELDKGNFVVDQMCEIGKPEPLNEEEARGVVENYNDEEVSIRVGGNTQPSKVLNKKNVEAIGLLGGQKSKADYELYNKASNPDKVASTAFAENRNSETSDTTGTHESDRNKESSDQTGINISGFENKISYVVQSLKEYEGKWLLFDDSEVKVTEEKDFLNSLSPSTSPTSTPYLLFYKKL
3',5'-cyclic-AMP phosphodiesterase 4B (Homo sapiens), sequence (Q07343 whole entry, looked up): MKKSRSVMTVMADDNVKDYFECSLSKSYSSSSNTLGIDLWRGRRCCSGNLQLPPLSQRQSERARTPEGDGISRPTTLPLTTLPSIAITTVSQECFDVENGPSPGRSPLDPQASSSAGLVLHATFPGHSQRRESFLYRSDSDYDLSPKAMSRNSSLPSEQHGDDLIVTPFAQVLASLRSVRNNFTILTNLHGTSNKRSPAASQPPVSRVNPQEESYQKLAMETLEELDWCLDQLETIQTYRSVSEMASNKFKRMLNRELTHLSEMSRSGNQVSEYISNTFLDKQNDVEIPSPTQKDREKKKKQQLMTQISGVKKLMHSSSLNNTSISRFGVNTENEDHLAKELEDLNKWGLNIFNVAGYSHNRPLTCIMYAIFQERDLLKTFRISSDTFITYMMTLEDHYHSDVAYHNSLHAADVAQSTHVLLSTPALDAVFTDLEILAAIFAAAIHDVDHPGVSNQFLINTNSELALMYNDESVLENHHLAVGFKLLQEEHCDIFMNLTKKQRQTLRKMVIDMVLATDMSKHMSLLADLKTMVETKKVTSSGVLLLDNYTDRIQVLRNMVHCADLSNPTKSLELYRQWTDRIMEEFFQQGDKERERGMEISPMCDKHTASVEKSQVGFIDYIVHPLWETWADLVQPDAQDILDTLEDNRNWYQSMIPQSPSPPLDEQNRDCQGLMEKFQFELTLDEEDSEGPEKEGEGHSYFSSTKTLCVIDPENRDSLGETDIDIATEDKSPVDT
Glucocorticoid receptor (Homo sapiens), sequence (P04150 whole entry, looked up, the tested form may be a part): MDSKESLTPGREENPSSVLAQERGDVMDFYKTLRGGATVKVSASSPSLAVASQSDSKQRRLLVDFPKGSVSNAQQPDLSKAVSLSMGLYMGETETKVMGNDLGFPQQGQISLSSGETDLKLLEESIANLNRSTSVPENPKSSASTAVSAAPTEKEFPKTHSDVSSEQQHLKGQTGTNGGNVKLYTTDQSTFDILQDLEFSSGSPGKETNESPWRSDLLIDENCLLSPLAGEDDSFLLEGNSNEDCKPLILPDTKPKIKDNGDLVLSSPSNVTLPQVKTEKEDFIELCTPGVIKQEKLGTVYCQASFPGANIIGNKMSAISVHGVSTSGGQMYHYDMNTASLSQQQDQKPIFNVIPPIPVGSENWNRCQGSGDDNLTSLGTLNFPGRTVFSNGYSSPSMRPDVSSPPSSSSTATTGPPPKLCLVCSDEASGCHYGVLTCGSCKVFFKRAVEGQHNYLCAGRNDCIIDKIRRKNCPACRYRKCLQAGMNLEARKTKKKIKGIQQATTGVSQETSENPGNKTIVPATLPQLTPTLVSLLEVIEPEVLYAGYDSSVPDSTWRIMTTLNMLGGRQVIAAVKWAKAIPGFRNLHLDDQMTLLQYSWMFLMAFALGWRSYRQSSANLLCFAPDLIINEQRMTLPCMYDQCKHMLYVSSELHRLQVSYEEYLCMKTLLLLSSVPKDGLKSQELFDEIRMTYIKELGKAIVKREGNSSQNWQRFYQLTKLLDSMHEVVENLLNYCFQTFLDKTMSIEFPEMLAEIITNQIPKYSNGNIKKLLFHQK
Cytochrome P450 2C19 (Homo sapiens), sequence (P33261 whole entry, looked up): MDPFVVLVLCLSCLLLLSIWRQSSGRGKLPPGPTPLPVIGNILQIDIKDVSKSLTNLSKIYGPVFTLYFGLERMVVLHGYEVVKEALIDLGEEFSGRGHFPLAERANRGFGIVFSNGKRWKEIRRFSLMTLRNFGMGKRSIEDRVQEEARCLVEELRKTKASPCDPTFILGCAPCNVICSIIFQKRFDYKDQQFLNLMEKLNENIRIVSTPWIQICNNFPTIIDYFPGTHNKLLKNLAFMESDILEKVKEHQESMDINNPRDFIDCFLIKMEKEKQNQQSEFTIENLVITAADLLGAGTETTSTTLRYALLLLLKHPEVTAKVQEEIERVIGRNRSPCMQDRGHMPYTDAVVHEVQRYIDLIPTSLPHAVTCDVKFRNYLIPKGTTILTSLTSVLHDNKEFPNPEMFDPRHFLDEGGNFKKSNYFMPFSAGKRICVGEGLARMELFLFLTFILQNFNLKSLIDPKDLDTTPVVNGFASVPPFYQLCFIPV
Cytochrome P450 2C9 (Homo sapiens), sequence (P11712 whole entry, looked up): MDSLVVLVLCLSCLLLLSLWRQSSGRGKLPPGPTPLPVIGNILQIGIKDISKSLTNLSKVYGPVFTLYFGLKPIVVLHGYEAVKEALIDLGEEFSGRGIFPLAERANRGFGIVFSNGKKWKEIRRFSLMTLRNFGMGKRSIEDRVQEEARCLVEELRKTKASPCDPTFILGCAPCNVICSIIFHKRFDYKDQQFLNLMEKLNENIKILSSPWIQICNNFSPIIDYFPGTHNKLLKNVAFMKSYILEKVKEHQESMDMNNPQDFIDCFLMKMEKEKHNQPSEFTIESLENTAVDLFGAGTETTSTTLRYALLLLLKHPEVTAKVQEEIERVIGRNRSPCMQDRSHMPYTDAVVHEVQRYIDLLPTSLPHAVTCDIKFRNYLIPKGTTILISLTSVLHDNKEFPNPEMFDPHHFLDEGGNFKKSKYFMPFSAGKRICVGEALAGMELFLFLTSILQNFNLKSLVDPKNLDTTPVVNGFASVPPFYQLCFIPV

O=C(O)CC/C=C\C[C@@H]1CO[C@H](c2ccccc2Cl)O[C@@H]1c1ccccc1O
inactive: [1] > 46 µM | [2] > 46 µM | [3] | [4] | [5] | [6] | [7] | [8]

O=[N+]([O-])c1ccc2cn[nH]c2c1
inactive: [2] > 46 µM | [4] | [5] | [6] | [7] | [8]

CNC(=O)[C@H]1O[C@H](n2cnc3c(NCc4cccc(I)c4)ncnc32)[C@@H](O)[C@@H]1O
inactive: [1] > 46 µM | [2] > 46 µM | [3] | [4] | [5] | [6] | [7] | [8]

NCCCCNS(=O)(=O)c1ccc2c(Cl)cccc2c1
inactive: [1] > 46 µM | [2] > 46 µM | [4] | [6] | [7] | [8]
active: [9] 2 µM | [10] 0.0025 µM

CCN(CC)c1ncnc2c1ncn2[C@@H]1O[C@@H](COP(=O)(O)OP(=O)(O)C(Br)(Br)P(=O)(O)O)[C@H](O)[C@H]1O
inactive: [6] | [7] | [8]

Cn1ccc2cc(NC(=O)Nc3cccnc3)ccc21
inactive: [1] > 46 µM | [2] > 46 µM | [11] | [6] | [7] | [8]

CC#CCOC(=O)C1=CCCN(C)C1
inactive: [1] > 46 µM | [2] > 46 µM | [3] | [11] | [6] | [7] | [8]

CN(CCc1ccc(Cl)c(Cl)c1)CCN1CCCC1
inactive: [1] > 46 µM | [2] > 46 µM | [6] | [7] | [8]

CC(=O)[C@H](CC(C)C)NC(=O)[C@@H](CC(C)C)NC(=O)[C@H](CC(C)C)NC(=O)OCc1ccccc1
active: [6] 0.335 µM
inactive: [1] > 46 µM | [2] > 46 µM | [3] | [11] | [7] | [8]

Cc1c(C(=O)NN2CCOCC2)nn(-c2ccc(Cl)cc2Cl)c1-c1ccc(I)cc1
inactive: [1] > 46 µM | [2] > 46 µM | [3] | [11] | [6] | [7] | [8]
active: [9] 6.31 µM | [10] 7.94 µM

NCCCCCCNS(=O)(=O)c1ccc2c(Cl)cccc2c1
inactive: [2] > 46 µM | [3] | [6] | [7] | [8]

Cc1c(-c2ccc(Cl)cc2)noc1C1CCN(CCc2ccccc2)CC1
inactive: [2] > 46 µM | [11] | [6] | [7] | [8]

OC(CN1CCNCC1)Cn1c2ccc(Br)cc2c2cc(Br)ccc21 (stereo not given)
inactive: [4] | [7] | [8]
